An excerpt weighted towards active compounds, which were near 8% of everything screened.
PTK2B oligo ant: antagonists of human Pyk2 oligomerization | Q293 cells, Pyk2 FERM NanoBiT luminescence; active compounds read low | z-score (the deposit names both 25 µM and 10 µM) | hit rate 0.83% among 99,000;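 active means Z-score of -3 or lower, scaled per plate to the spread of control and sample wells; inactive means z-score above -3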;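 further: negative z-score means lost luminescence so less FERM oligomerization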
Cav3 T inh: blocks human Cav3.2 T-type calcium channel; O95180; Cav3.2-expressing cells, Fluo-4 calcium fluorescence FDSS; active compounds read low; B-score at 10 µM; hit rate 4% among 100,000;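 active means single-dose well whose peak fluorescence ratio is a statistical outlier from its plate by either plate-standardised score or position-corrected B-score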
Target sequence (O95180 whole entry, looked up): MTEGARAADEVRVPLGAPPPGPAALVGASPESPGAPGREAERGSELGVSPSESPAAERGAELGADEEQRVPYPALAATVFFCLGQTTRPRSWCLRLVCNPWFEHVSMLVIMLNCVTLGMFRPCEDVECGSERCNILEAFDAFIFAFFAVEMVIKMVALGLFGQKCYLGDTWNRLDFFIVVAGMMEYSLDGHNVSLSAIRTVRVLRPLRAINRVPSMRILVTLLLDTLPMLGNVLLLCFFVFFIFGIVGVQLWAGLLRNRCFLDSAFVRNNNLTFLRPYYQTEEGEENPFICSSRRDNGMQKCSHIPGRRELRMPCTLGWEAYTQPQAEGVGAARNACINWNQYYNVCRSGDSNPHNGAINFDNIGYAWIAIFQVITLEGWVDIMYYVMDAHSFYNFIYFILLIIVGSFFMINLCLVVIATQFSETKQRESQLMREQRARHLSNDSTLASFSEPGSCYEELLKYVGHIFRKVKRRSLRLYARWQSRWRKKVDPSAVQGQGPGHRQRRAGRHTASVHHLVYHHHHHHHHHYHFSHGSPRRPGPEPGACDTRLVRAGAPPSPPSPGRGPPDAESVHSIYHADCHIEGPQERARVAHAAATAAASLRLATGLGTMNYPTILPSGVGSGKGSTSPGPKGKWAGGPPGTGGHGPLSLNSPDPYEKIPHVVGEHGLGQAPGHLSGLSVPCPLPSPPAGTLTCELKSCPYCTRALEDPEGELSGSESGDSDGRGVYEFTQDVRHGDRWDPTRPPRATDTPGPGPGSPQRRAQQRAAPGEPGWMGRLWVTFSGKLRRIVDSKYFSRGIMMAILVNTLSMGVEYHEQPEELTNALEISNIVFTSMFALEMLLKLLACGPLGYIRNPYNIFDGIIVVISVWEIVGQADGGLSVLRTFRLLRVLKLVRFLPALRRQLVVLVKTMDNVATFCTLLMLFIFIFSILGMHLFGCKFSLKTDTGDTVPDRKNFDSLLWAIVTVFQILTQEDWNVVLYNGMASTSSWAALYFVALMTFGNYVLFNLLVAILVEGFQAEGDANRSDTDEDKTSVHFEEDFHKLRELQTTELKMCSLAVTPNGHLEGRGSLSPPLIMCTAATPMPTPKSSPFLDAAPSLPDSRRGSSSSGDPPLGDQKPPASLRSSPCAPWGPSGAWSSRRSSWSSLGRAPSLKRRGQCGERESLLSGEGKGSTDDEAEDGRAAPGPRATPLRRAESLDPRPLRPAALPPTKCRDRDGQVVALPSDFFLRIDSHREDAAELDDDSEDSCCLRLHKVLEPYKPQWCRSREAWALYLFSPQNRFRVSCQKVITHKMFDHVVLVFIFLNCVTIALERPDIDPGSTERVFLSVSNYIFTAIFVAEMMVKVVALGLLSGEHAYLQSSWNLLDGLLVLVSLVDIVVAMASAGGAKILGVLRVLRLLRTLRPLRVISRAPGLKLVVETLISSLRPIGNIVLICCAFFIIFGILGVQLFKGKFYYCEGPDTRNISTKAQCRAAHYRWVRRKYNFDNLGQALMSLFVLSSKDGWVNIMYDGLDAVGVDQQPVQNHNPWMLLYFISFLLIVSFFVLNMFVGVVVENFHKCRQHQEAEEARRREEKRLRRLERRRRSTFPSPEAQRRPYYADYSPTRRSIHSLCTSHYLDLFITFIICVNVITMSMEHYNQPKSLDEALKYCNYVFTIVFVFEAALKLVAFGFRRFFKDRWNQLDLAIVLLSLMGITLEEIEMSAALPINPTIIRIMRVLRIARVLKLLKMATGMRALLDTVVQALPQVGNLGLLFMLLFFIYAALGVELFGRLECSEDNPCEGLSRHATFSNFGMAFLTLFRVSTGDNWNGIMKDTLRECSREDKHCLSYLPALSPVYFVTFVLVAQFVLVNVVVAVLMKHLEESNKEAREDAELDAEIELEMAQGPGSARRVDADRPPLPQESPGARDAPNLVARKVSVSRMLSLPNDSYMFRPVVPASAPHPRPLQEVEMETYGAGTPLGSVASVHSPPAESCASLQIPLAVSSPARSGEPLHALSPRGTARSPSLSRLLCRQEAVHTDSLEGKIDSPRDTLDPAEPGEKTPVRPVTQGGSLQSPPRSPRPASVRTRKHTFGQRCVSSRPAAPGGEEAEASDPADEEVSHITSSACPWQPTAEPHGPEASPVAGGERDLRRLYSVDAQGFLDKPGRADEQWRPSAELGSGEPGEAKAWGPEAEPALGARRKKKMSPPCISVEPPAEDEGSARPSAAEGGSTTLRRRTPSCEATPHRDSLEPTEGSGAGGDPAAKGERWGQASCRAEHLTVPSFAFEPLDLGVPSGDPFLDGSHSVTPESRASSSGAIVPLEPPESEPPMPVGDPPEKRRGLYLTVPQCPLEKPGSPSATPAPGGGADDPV
PostGolgi yeast: growth inhibition of a yeast mutant, post-Golgi transport screen; hit rate 0.9% among 98,000; inhibition, % at 10 µM; post-Golgi transport phenotypic cell assay;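 further: yeast cells grown in 1536-well plates; yeast grown about 18 h at 30C before absorbance read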
PostGolgi ctrl: yeast control strain growth, post-Golgi counter-screen. efflux-deficient yeast background strain, growth absorbance A615, 16 h. inhibition, % at 10 µM. hit rate 5% among 98,000
The depositor's hits bear a star. Unless noted, no stated cut-off is given here; in the data, active means inhibition above about 30%; inactive means the rest.

Screening Cn1c(CSc2nc3ccccc3s2)n[nH]c1=S returned PTK2B oligo ant -0.08, Cav3 T inh 1.3, PostGolgi yeast -7 and PostGolgi ctrl 4.
For O=C(O)c1cc(-c2ccccc2)c(N2CCOCC2)s1 the results were PTK2B oligo ant -0.36, Cav3 T inh 1.7, PostGolgi yeast 1 and PostGolgi ctrl 9.
For CN1CCN(c2ccc(Cl)cc2NC(=O)c2ccc(S(=O)(=O)N(C)C)cc2)CC1 the results were PTK2B oligo ant 0.95, Cav3 T inh -1.1, PostGolgi yeast -3 and PostGolgi ctrl 6.
Screening Cn1c(CNc2nc(-c3ccccc3)cs2)nnc1SCC(=O)N1CCc2ccccc21 returned PTK2B oligo ant -0.93, Cav3 T inh -4.6*, PostGolgi yeast -10 and PostGolgi ctrl -1.
Screening CCOC(=O)c1c(NC(=O)Nc2cccc(Cl)c2)sc(C)c1C returned PTK2B oligo ant -0.15, Cav3 T inh -0.36, PostGolgi yeast -5 and PostGolgi ctrl -3.
For O=C(C/C=N/OCc1ccc(F)cc1Cl)c1cnc(-c2ccccc2)s1 the results were PTK2B oligo ant 0.23, Cav3 T inh -0.035, PostGolgi yeast -4 and PostGolgi ctrl 10.
Screening Cc1ccc(-c2ccc(/C=N/c3ncn[nH]3)o2)cc1Cl returned PTK2B oligo ant 0.52, Cav3 T inh -6.7*, PostGolgi yeast -5 and PostGolgi ctrl 34*.
O=C(Nc1ccc(OC(F)F)cc1)Nc1cccc(C(F)(F)F)c1 was read as PTK2B oligo ant -2.3, Cav3 T inh -0.65, PostGolgi yeast 79* and PostGolgi ctrl 64*.
`Cc1c(N2C(=O)CSC23C(=O)Nc2ccccc23)c(=O)n(-c2ccccc2)n1C` (configuration not stated) gave PTK2B oligo ant 0.16, Cav3 T inh -0.041, PostGolgi yeast -7 and PostGolgi ctrl 40*.
Screening CCCCCC(=O)Nc1cccc(C2=NOC3(C2)C[C@@H](C(N)=O)N(C(=O)C2(C)CC2)C3)c1 (some centres not stated) returned Cav3 T inh 0.73.
CCCCCOC(=O)C1=C(C)N(C)C(=O)NC1c1cc(Br)c(O)c(OC)c1 (configuration not stated) was read as PTK2B oligo ant -1.3, Cav3 T inh -3.4, PostGolgi yeast 15 and PostGolgi ctrl 10.
Screening O=C(Cc1c[nH]c2ccccc12)Nc1nc2ccccc2[nH]1 returned PTK2B oligo ant 0.27, Cav3 T inh -6.3*, PostGolgi yeast -1 and PostGolgi ctrl 18.
c1ccc(CC2CCN(C(c3cccs3)c3nnnn3C3CCCC3)CC2)cc1 (configuration not stated) was read as PTK2B oligo ant -2.2, Cav3 T inh -3.4*, PostGolgi yeast -8 and PostGolgi ctrl 12.
`COc1ccc(N(CC(=O)Nc2ccc(C)cn2)S(=O)(=O)c2c(C)noc2C)cc1` gave PTK2B oligo ant -1.9, Cav3 T inh -3.9, PostGolgi yeast -6 and PostGolgi ctrl 8.
Screening CCn1c(SCC#N)nc2c(c1=O)C1(CCCC1)Cc1ccccc1-2 returned PTK2B oligo ant -2.4, Cav3 T inh -6.9*, PostGolgi yeast 0 and PostGolgi ctrl 52*.
N#CC(C#N)=Cc1cn(-c2ncc(C(F)(F)F)cc2Cl)c2ccccc12 was read as PTK2B oligo ant -0.94, Cav3 T inh 0.44, PostGolgi yeast 21 and PostGolgi ctrl 43*.
CC(C)NC(=O)C1CCN(C(=O)c2cc3sccc3n2Cc2ccc(F)cc2)CC1 was read as PTK2B oligo ant 0.54, Cav3 T inh -0.45, PostGolgi yeast -1 and PostGolgi ctrl 4.
`CCOC(=O)c1ccc(NC(=O)c2nn(C)cc2Br)cc1` gave PTK2B oligo ant -1.2, Cav3 T inh -0.3, PostGolgi yeast 1 and PostGolgi ctrl 35*.
For Cc1cc(C)c(N=C2CCCN2Cc2ccccc2)c(C#N)c1 the results were PTK2B oligo ant -1.6 and Cav3 T inh -4.8*.
Cc1ccc(S(=O)(=O)Cn2nnnc2C(C(C)C)N2CCN(c3nc4ccccc4s3)CC2)cc1 (configuration not stated) was read as PTK2B oligo ant -0.26 and Cav3 T inh -3.1.
Screening CCOC(=O)C1(C(=O)OCC)CC1c1ccccc1 (configuration not stated) returned PTK2B oligo ant 2.1, Cav3 T inh -0.14, PostGolgi yeast 6 and PostGolgi ctrl 17.
`Cc1cccc(C)c1NC(=O)C(C)c1ccc(-c2ccccc2)c(F)c1` (configuration not stated) gave PTK2B oligo ant -1.1, Cav3 T inh -4.3*, PostGolgi yeast 6 and PostGolgi ctrl 26.
CCOC(=O)C1=C(CN2CCCCC2)NC(=O)NC1c1cc(C)ccc1C (configuration not stated) was read as PTK2B oligo ant -1.2, Cav3 T inh 0.3, PostGolgi yeast -3 and PostGolgi ctrl -2.
Screening COc1ccccc1C1CC(c2ccc(Cl)cc2)Nc2ncnn21 (configuration not stated) returned PTK2B oligo ant -0.04, Cav3 T inh -2.6, PostGolgi yeast 4 and PostGolgi ctrl 3.
Screening CC(C)Oc1ccc(C(=O)N(Cc2ccco2)C2CCS(=O)(=O)C2)cc1 (configuration not stated) returned PTK2B oligo ant -0.79, Cav3 T inh 0.69, PostGolgi yeast -2 and PostGolgi ctrl 0.
`Cc1nn(Cc2cccc(C(=O)NC(C)c3ccc(C(C)(C)C)cc3)c2)c(C)c1[N+](=O)[O-]` (configuration not stated) gave PTK2B oligo ant -1.4, Cav3 T inh -1.8, PostGolgi yeast 51* and PostGolgi ctrl 3.
`COc1ccc(/C=N/NC(=O)Cc2csc(Nc3cccc(C(F)(F)F)c3)n2)cc1C` gave PTK2B oligo ant -0.4, Cav3 T inh -3.9*, PostGolgi yeast 9 and PostGolgi ctrl 20.
Screening COc1ccc(S(=O)(=O)N(CC(=O)N/N=C/c2cccs2)c2cc(C)cc(C)c2)cc1OC returned PTK2B oligo ant -3*, Cav3 T inh -0.92, PostGolgi yeast -8 and PostGolgi ctrl 22.
Screening CCCNC(=O)c1onc(CSc2ccc(F)cc2)c1C(=O)NCCC returned Cav3 T inh 0.053.
For CC(C)c1ccc(CC(C)C2C3=C(CCCC3=O)OC3=C2C(=O)CCC3)cc1 (configuration not stated) the results were PTK2B oligo ant -4.2*, Cav3 T inh -2.8, PostGolgi yeast 1 and PostGolgi ctrl 22.
Cc1ccnc(NC(=O)C23CC4CC(CC(C4)C2)C3)c1 was read as PTK2B oligo ant -0.57, Cav3 T inh -6.1*, PostGolgi yeast -2 and PostGolgi ctrl 10.
Screening COC(=O)c1sc(NC(=O)C2CCCCC2C(=O)O)c(C(=O)OC)c1C (configuration not stated) returned PTK2B oligo ant 0.1, Cav3 T inh 1.1, PostGolgi yeast 10 and PostGolgi ctrl -2.
For CCOC(=O)CCNC(=O)Nc1ccc2nc(C)n(Cc3cccc(Cl)c3)c(=O)c2c1 the results were PTK2B oligo ant -0.87, Cav3 T inh -2.7, PostGolgi yeast -15 and PostGolgi ctrl 11.
For CCCC(=O)Nc1nc(C)c(-c2csc(Nc3ccc(Cl)cc3)n2)s1 the results were Cav3 T inh -0.42, PostGolgi yeast 23 and PostGolgi ctrl 56*.
Screening COCCNC(=O)CSc1nc2ccc(N3CCOCC3)cc2c(=O)n1Cc1ccc(OC)cc1 returned PTK2B oligo ant 0.8, Cav3 T inh 1.3, PostGolgi yeast 1 and PostGolgi ctrl 11.
O=C(c1ccccc1)N1CCN(S(=O)(=O)N2CCCCC2)CC1 was read as PTK2B oligo ant -0.94, PostGolgi yeast -6 and PostGolgi ctrl 44*.
`Cc1ccccc1Cn1c(C(=O)OC(C)C)cc2c1ccn2C` gave PTK2B oligo ant 0.94, Cav3 T inh -0.84, PostGolgi yeast -15 and PostGolgi ctrl 15.
